Screens from PubChem.
MBNL1-CUG inh = qHTS Assay for Inhibitors of MBNL1-poly(CUG) RNA binding. Muscleblind-like protein 1 (Homo sapiens), Q9NR56. TR-FRET MBNL1-His/biotin-(CUG)12 binding, 665/545 ratio. Potency, µM (series often up to 57.5 µM), most hits filed as inhibitors. 280,000 compounds, 0.036% hits; active means well fitted inhibition curve with a large enough effect in the signal ratio, with a control signal flat, not every such curve was filed as active; inconclusive means small, poorly fitted or top-dose-only effect, or effect the other way, or a change in a side signal; inactive means no such curve, though single readings can be large or run the other way; the % refers to the signal ratio
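TR-FRET between His-tagged MBNL1 and biotin-(CUG)12 RNA, detected with Tb anti-His antibody (0.055 ng/ul) and streptavidin-XL665 (5 nM), 60 min at room temperature. Compounds titrated 92 nM to 58 uM; 665/545 nm ratio normalized to buffer and complex controls.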
CtBP-E1A blk = qHTS Assay for Inhibitors of the CtBP/E1A Interaction; CtBP / adenovirus E1A interaction (AlphaScreen); AlphaScreen GST-E1A/His-CtBP binding, 1536-well; hits give low values; activity change, % (concentration not given with the values); 340,000 compounds, 0.49% hits; in the data active means activity change below about -65%; inconclusive means mostly about -30% to -63%
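Steps: dispense buffer (Tris pH 8.0, NaCl 300 mM, TCEP 1 mM, BSA, Tween 20); add 5X protein mix (GST-E1A, His-CtBP, 125 nM each); pin 23 nL compound; 2 h at 37 °C, dark; add 5X beads (50 ug/mL); 1 h; read.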
Six1-Eya2 blk = qHTS Assay for Inhibitors of the Six1/Eya2 Interaction | AID 651725, 2012 | AlphaScreen GST-Six1/His-Eya2 binding, biochemical; hits give low values | activity change, % (no concentration beside the values) | 360,000 compounds, 0.56% hits | Homeobox protein SIX1 (Homo sapiens) + Protein phosphatase EYA2 (Homo sapiens), …; in the data active means activity change below about -65%; inconclusive means mostly about -30% to -63%
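AlphaScreen with GST-Six1 and His-Eya2 (5X mix: 250 nM and 500 nM), glutathione donor and nickel acceptor beads; buffer 50 mM Tris pH 8.0, 300 mM NaCl, 1 mM TCEP; 1 h at 37 C in the dark.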
Gal4-VP16 FLuc = VP16 counterscreen qHTS for inhibitors of ROR gamma transcriptional activity | Drosophila S2 Gal4-VP16 UAS-luciferase, luminescence, 20 h | AID 2546, 2010 | 310,000 compounds, 3.5% hits | Potency, µM (doses to about 53.6 µM), actives largely listed as inhibitors;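 further: Gal4-VP16 expression switched on by copper sulfate through the metallothionein promoter; nearly all actives have a fitted effect of over 50% in size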
CBFb RUNX1 block = qHTS Assay for Compounds Blocking the Interaction Between CBF-beta and RUNX1 for the Treatment of Acute Myeloid Leukemia. AlphaScreen CBFb-His/RUNX1-biotin binding, biochemical. Potency, µM (titrated, usually from 59.8 µM), most hits filed as inhibitors. 230,000 tested, under 10 active. AID 1477, 2009
Target sequence (Q01196 whole entry, looked up): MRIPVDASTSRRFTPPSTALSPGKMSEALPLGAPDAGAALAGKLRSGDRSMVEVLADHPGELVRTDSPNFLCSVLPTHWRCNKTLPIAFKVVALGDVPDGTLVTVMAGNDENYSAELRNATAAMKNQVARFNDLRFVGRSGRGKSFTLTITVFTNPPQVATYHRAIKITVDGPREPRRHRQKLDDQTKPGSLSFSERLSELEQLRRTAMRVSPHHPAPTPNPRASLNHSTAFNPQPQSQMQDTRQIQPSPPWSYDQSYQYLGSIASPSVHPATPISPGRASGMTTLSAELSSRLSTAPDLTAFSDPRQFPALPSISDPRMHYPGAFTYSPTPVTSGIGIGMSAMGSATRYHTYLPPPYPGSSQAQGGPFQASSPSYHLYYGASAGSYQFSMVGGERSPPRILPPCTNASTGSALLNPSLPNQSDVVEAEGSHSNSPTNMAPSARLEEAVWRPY
Target sequence (Q13951 whole entry, looked up): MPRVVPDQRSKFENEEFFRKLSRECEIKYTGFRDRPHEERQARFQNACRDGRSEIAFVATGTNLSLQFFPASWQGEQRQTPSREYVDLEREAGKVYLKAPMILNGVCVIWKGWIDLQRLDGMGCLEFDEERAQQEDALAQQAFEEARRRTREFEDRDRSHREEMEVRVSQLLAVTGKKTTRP
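Compounds were screened at multiple concentrations against a preformed CBF-beta(His)/RUNX1(biotin) complex (30 nM of each) for 15 min at room temperature, followed by 90 min with nickel and streptavidin beads and AlphaScreen reading.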
RORg inh = qHTS for inhibitors of ROR gamma transcriptional activity. Potency, µM (top dose mostly 53.6 µM), most hits filed as inhibitors. Nuclear receptor ROR-gamma (Mus musculus), P51450. Drosophila S2 Gal4-RORgamma UAS-luciferase reporter, 20 h. 310,000 compounds, 5.4% hits; further: nearly all actives have a fitted effect of over 60% in size
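A Gal4/UAS one-hybrid system in insect cells: metallothionein-promoter Gal4–ROR gamma fusion plus Photinus luciferase reporter. Copper sulfate 700 uM final, 20 hr ambient incubation, luminescent detection after 10 min with reagent.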
Hits are given with their value; [ ] = dose if it differs, or a comment. The list is not random: actives were taken first. Their share in the collection is about 5.5%. Unless noted, the call rests on the fitted dose curve; in most records, active means well fitted curve in the direction sought with a large enough effect; inconclusive means small, poorly fitted or top-dose-only effect, or another doubt; inactive means no such curve, though single readings can be large; an effect the other way counts as inactive or inconclusive.

For c1ccc(CCNc2ncnc3ccccc23)cc1 the results were MBNL1-CUG inh inactive, CtBP-E1A blk inactive, Six1-Eya2 blk inactive, Gal4-VP16 FLuc 0.56µM, CBFb RUNX1 block inactive and RORg inh 1.1µM.
Screening Cc1cc(C)cc(-n2c3ccc(NC(=S)NC4CCCCC4)cc3c(=O)n2C)c1 returned CtBP-E1A blk inactive and Six1-Eya2 blk inactive.
For CC1CCN(C(=S)NC(=O)c2cccs2)CC1 the results were MBNL1-CUG inh inactive, CtBP-E1A blk inactive, Six1-Eya2 blk inactive, Gal4-VP16 FLuc 0.89µM, CBFb RUNX1 block inactive and RORg inh 0.25µM.
`O=C(Nc1nccs1)c1ccc(-c2ccc(F)cc2)o1` gave MBNL1-CUG inh inactive, CtBP-E1A blk inactive, Six1-Eya2 blk inactive, Gal4-VP16 FLuc inconclusive, CBFb RUNX1 block inactive and RORg inh inconclusive.
S=c1nc[nH]c2c1cnn2Cc1ccccc1 was read as MBNL1-CUG inh inactive, CtBP-E1A blk inactive, Six1-Eya2 blk inactive, Gal4-VP16 FLuc inconclusive and RORg inh 22µM.
Screening C=C(C)C(=O)OCCCCCC returned Gal4-VP16 FLuc inactive, CBFb RUNX1 block inactive and RORg inh inactive.
For C#CCN1C(=O)S/C(=C\c2ccc(-c3ccc(Cl)c(C(=O)O)c3)o2)C1=O the results were MBNL1-CUG inh inactive, Six1-Eya2 blk inactive, Gal4-VP16 FLuc 1.3µM and RORg inh inactive[1.91 µM].
Screening Cn1nc(CC(=O)Nc2ccc(N3CCN(C(=O)OC(C)(C)C)CC3)cc2)c2ccccc2c1=O returned MBNL1-CUG inh inactive, CtBP-E1A blk inactive, Six1-Eya2 blk inactive, Gal4-VP16 FLuc 2.51µM, CBFb RUNX1 block inactive and RORg inh inconclusive.
Screening O=S(=O)(Cc1ccccc1)c1cnc2ccccc2n1 returned MBNL1-CUG inh inconclusive, CtBP-E1A blk inactive, Six1-Eya2 blk inactive, Gal4-VP16 FLuc inactive, CBFb RUNX1 block inactive and RORg inh inconclusive.
Screening COc1cccc(C2=NN(C(=O)c3ccco3)C(O)(C(F)(F)F)C2)c1 (stereo unspecified) returned MBNL1-CUG inh inactive, CtBP-E1A blk inactive, Six1-Eya2 blk inactive, Gal4-VP16 FLuc inconclusive, CBFb RUNX1 block inactive and RORg inh 5.6µM.
For Cc1ccc(NC(=O)CC2SC3=NCCN3C2=O)cc1 (stereo unspecified) the results were MBNL1-CUG inh inactive, CtBP-E1A blk inactive, Six1-Eya2 blk inactive, Gal4-VP16 FLuc 11µM, CBFb RUNX1 block inactive and RORg inh inconclusive.
Screening CCN(CC)c1ccc(/C=N/N2CCN(c3ccccc3OC)CC2)cc1 returned MBNL1-CUG inh inactive, CtBP-E1A blk inactive, Six1-Eya2 blk -67, Gal4-VP16 FLuc inactive and RORg inh inactive.
COc1ccc(CC(=O)NNc2ncnc3c2cnn3-c2ccc(C)cc2)cc1OC was read as MBNL1-CUG inh inactive, CtBP-E1A blk inactive, Six1-Eya2 blk inactive, Gal4-VP16 FLuc inconclusive, CBFb RUNX1 block inactive and RORg inh 6.31µM.
`CCCCNC(=O)c1ccccc1NC(=O)CCC` gave MBNL1-CUG inh inactive, CtBP-E1A blk inactive, Six1-Eya2 blk inactive, Gal4-VP16 FLuc inactive, CBFb RUNX1 block inactive and RORg inh inactive.
For O=C(Nc1ccc(Cl)c(Cl)c1)Nc1nnc(CC2=CCCCC2)s1 the results were MBNL1-CUG inh inactive, CtBP-E1A blk inactive, Six1-Eya2 blk inactive, Gal4-VP16 FLuc 13µM, CBFb RUNX1 block inactive and RORg inh inconclusive.
`COc1ccc(N(CC(=O)Nc2cc(Cl)ccc2OC)S(=O)(=O)c2c(C)[nH]c(=O)[nH]c2=O)cc1` gave MBNL1-CUG inh inactive, CtBP-E1A blk -95, Six1-Eya2 blk -90, Gal4-VP16 FLuc inactive and RORg inh inactive.
`O=C(CN1CCN(S(=O)(=O)c2ccc(Br)cc2)CC1)N/N=C/c1ccc(Br)s1` gave MBNL1-CUG inh inactive, CtBP-E1A blk inactive, Six1-Eya2 blk inactive, Gal4-VP16 FLuc 8.91µM, CBFb RUNX1 block inactive and RORg inh 6.31µM.
Screening CCN1CCCc2cc(CN(CCN3CCOCC3)C(=S)Nc3cccc(C)c3)ccc21 returned MBNL1-CUG inh inactive, CtBP-E1A blk inactive, Six1-Eya2 blk inconclusive, Gal4-VP16 FLuc inactive[10 µM], CBFb RUNX1 block inconclusive and RORg inh 6.3µM.
NC(Cc1ccc(C(F)(F)F)cc1)c1csc(Nc2ccc(C(=O)c3ccccc3)cc2)n1 (stereo unspecified) was read as CtBP-E1A blk inconclusive and Six1-Eya2 blk inactive.
Screening Cc1cc(C)cc(NC(=S)NN)c1 returned MBNL1-CUG inh inactive, CtBP-E1A blk inactive, Six1-Eya2 blk inactive, Gal4-VP16 FLuc inconclusive, CBFb RUNX1 block inactive and RORg inh 7.9µM.
CC[C@H](C)[C@H](N)C(=O)N[C@@H](CCCNC(=N)N)C(=O)N[C@@H](CCC(N)=O)C(=O)NCC(=O)N1CCC[C@H]1C(=O)N[C@@H](CCCCN)C(=O)N[C@@H](CCC(=O)O)C(=O)N1CCC[C@H]1C(=O)N[C@@H](Cc1ccccc1)C(=O)N[C@@H](CCCNC(=N)N)C(=O)N[C@@H](CC(=O)O)C(=O)N[C@@H](Cc1ccc(O)cc1)C(=O)N[C@H](C(=O)N[C@@H](CC(=O)O)C(=O)N[C@@H](CCCNC(=N)N)C(=O)N[C@@H](Cc1ccccc1)C(=O)N[C@@H](Cc1ccc(O)cc1)C(=O)N[C@@H](CCCCN)C(=O)N[C@H](C(=O)N[C@@H](CC(C)C)C(=O)O)[C@@H](C)O)C(C)C was read as Gal4-VP16 FLuc inactive, CBFb RUNX1 block inactive and RORg inh inactive.
For [O-][n+]1cccc2c(Br)cc(Br)c(O)c21 the results were MBNL1-CUG inh inactive, CtBP-E1A blk inconclusive, Six1-Eya2 blk inactive, Gal4-VP16 FLuc 0.71µM, CBFb RUNX1 block inactive and RORg inh 0.56µM.
`CCn1c(SCc2nc3sc(C(=O)O)c(C)c3c(=O)[nH]2)nc2ccccc21` gave MBNL1-CUG inh inactive, CtBP-E1A blk inactive, Six1-Eya2 blk -68.4, Gal4-VP16 FLuc inactive, CBFb RUNX1 block inconclusive and RORg inh inactive.
Screening CC1(C(=O)Nc2ccc(Cl)c(Cl)c2)CCN1CCc1ccccc1 (stereo unspecified) returned CtBP-E1A blk inactive and Six1-Eya2 blk inactive.
O=C(Nc1nnc(-c2cccs2)o1)c1cc(-c2ccccc2)nc2ccccc12 was read as MBNL1-CUG inh inactive, CtBP-E1A blk inactive, Six1-Eya2 blk inactive, Gal4-VP16 FLuc 2.5µM, CBFb RUNX1 block inactive[2.36 µM] and RORg inh 1.4µM.
Screening CC1CCCCN1C(=S)NC(=O)c1cccs1 (stereo unspecified) returned MBNL1-CUG inh inactive, Six1-Eya2 blk inactive, Gal4-VP16 FLuc 2.8µM, CBFb RUNX1 block inactive and RORg inh 0.71µM.
For CCCCN1C(=O)C(=O)N(CC(=O)Nc2ccccc2C(=O)OCC)C1=O the results were MBNL1-CUG inh inactive, CtBP-E1A blk -98, Six1-Eya2 blk inactive, Gal4-VP16 FLuc inactive and RORg inh inconclusive.
